G9a inh = blocks human histone lysine methyltransferase G9a; G9a H3K9 monomethylation, AlphaScreen, 2 h; Q96KQ7; actives 8.8% (n = 350,000); AID 504332; Potency, µM (series often up to 102 µM), usual class: inhibitors; also: nearly all actives have a fitted effect of over 75% in size
Target sequence (Q96KQ7 913-1193 limits assumed): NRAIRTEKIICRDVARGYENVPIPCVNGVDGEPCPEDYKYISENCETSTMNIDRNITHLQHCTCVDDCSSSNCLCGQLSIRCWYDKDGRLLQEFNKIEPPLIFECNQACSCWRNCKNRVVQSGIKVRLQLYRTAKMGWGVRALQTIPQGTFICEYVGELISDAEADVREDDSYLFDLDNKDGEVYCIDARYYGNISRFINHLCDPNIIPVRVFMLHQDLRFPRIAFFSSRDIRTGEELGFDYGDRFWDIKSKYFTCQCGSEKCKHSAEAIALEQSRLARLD
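Signal arises when biotinylated H3K9 peptide, once monomethylated, bridges streptavidin donor and antibody-captured acceptor beads. Enzyme at 20 nM was preincubated 15 min with test compounds; peptide 500 nM and SAM 20 uM then reacted for 2 h.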
HP1b binding inh = inhibitors of HP1-beta chromodomain binding to methylated histone tails | Potency, µM (highest dose often 114 µM), most hits filed as inhibitors | P83916 | AID 540317 | AlphaScreen HP1-beta / biotin-H3K9me3 peptide binding | actives 0.56% (n = 390,000); also: nearly all actives have a fitted effect of over 70% in size
Target sequence (P83916 whole entry, looked up): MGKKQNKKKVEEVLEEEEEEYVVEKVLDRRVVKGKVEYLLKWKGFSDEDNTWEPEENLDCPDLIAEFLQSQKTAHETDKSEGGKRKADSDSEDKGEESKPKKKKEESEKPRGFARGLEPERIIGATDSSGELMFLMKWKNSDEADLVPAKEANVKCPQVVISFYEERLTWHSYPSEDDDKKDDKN
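Compound inhibition of the preformed complex between 50 nM HP1-beta and 50 nM biotinylated H3K9me3 peptide was read by AlphaScreen. Buffer was PBS pH 7.4 with 0.01% Tween-20. Incubations ran 30 min at room temperature, with 10 ug/mL donor/acceptor beads.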
Sfp inh = Sfp phosphopantetheinyl transferase inhibition | Q9F4F7 | Biochemical Sfp PPTase activity, qHTS | Potency, µM, hits mostly inhibitors | actives 3.5% (n = 310,000) | AID 1490;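 also: the enzyme is Sfp with the accession as filed and its product quenches rhodamine fluorescence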
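Fluorescence-quenching assay: 15 nM Sfp-PPTase preincubated 15 min at room temperature with compound, then 5 uM rhodamine-CoA and 12.5 uM BHQ-2-labelled YbbR peptide added. Fluorescence (ex 525/em 598 nm) read at start and after 30 min; difference gives rate.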
JMJD2A Tudor = inhibitors of human JMJD2A Tudor domain. O75164. AlphaScreen JMJD2A-Tudor / H3K4me3 peptide binding. Potency, µM (titrated, usually from 114 µM), actives largely listed as inhibitors. actives 4.4% (n = 390,000); also: nearly all actives have a fitted effect of over 50% in size
BAZ2B block = BAZ2B (human) inhibition. AID 504333. actives 4.4% (n = 360,000). AlphaScreen BAZ2B-H3K14Ac peptide displacement. Potency, µM (top dose mostly 114 µM), usual class: inhibitors. Q9UIF8; also: nearly all actives have a fitted effect of over 60% in size
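BAZ2B 50 nM plus b-H3(5-23)K14Ac 50 nM, PBS pH 7.4/0.01% Tween-20, 30 min RT; compound added (max 110 uM), 30 min RT; streptavidin donor/Ni-chelate acceptor beads 10 ug/mL final, 20 min dark; AlphaScreen read.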
Large screens that a line does not name were inactive; ! = repeats disagree. In the library only some 12% were active in any assay of this set; here they are far more common. Calls follow the shape of the dose curve; as a rule, active = well fitted curve in the direction sought with a large enough effect; inconclusive = small, poorly fitted or top-dose-only effect, or another doubt; inactive = no such curve, though single readings can be large; an effect the other way counts as inactive or inconclusive.

C/C(=N\NS(=O)(=O)c1ccccc1)c1ccc2c(c1)OCO2	none (no result: BAZ2B block)
C=CCn1c(=S)[nH]c2sc3c(c2c1=O)CCC3	G9a inh 3.16µM
COC(=O)[C@]1(C)N[C@H](CN(C)C(=O)c2ccc(F)cc2)[C@@H]2C(=O)N(C)C(=O)[C@@H]21	none (no result: G9a inh, Sfp inh, BAZ2B block)
Cc1noc(C)c1-c1ccc2ncnc(NC3CCCc4ccccc43)c2c1 (stereo not drawn)	none (no result: G9a inh, HP1b binding inh, BAZ2B block)
Cc1ccc(/C=C/C(=O)N2CCN(S(=O)(=O)c3cccs3)CC2)o1	G9a inh 7.9µM, Sfp inh 14µM
c1ccc2[nH]c(-c3ccnc4ccccc34)nc2c1	G9a inh 8.9µM!, Sfp inh 79µM!, BAZ2B block inconclusive
COc1ccc(CCNc2ccc(S(=O)(=O)N3CCCC3)cc2[N+](=O)[O-])cc1	G9a inh inconclusive, HP1b binding inh inconclusive, JMJD2A Tudor inconclusive, BAZ2B block inconclusive
CC(=O)C1=C(C)NC(SCC(=O)c2ccc(-c3ccccc3)cc2)=C(C#N)C1c1cccnc1 (stereo not drawn)	G9a inh 16µM, Sfp inh 22µM (no result: HP1b binding inh, JMJD2A Tudor)
CN(CCCC(=O)Nc1ccc(Br)cc1F)S(=O)(=O)c1ccccc1	G9a inh 35.5µM
COc1ccc(NS(=O)(=O)c2ccc(OC)c3ccccc23)cn1	HP1b binding inh inconclusive, JMJD2A Tudor 79µM
Fc1ccc(Nc2ncnc3ccccc23)cc1	G9a inh 56µM
C[C@@H]1O[C@@H](Oc2c(-c3cc(O)c(O)c(O)c3)oc3cc(O)cc(O)c3c2=O)[C@H](O)[C@H](O)[C@H]1O	G9a inh 44.7µM, HP1b binding inh inconclusive, Sfp inh 31.6µM!, JMJD2A Tudor 31.6µM, BAZ2B block 50.1µM
COCCn1c(SCC(=O)c2ccc(Cl)cc2)nnc1C(C)C	G9a inh 11µM, Sfp inh 79µM, JMJD2A Tudor 50µM
COc1cccc(Cn2c(=O)c(-c3ccc(F)c(F)c3)nc3cncnc32)c1	none (no result: HP1b binding inh, JMJD2A Tudor, BAZ2B block)
Cc1occc1C(=O)N/N=C/c1c(O)ccc2ccccc12	none
COc1ccc(C2=NC(C)(C)Cc3cc(OC)c(OC)cc32)cc1OC	none
CC12CCC(=O)N1C(C(=O)O)Cc1c2[nH]c2ccccc12 (stereo not drawn)	G9a inh inconclusive, JMJD2A Tudor 79µM
Nn1c(Nc2ccccc2)nc2sc3c(c2c1=O)CCCC3	none
OCCN(C=NC1=NN(c2cccc(C(F)(F)F)c2)CC1)CCO	JMJD2A Tudor inconclusive (no result: G9a inh)
COc1ccc(CCNC(=O)C(C)n2c(=O)cc(C(F)(F)F)c3c(C)nn(C)c32)cc1OC (stereo not drawn)	none (no result: Sfp inh)
O=S(=O)(c1ccc(-c2csc(=Nc3ccc(OC(F)(F)Cl)cc3)n2CCCO)cc1)N1CCCC1	G9a inh 1µM, JMJD2A Tudor inconclusive, BAZ2B block 89.1µM (no result: Sfp inh)
Cc1ccc(/C=N/NC(=O)Cn2nnc(N)n2)cc1	none
CCOc1ccc(NC(=O)CSc2nnc3c(n2)[nH]c2ccc(S(=O)(=O)N4CCCCC4)cc23)cc1	none (no result: G9a inh, Sfp inh, BAZ2B block)
N#C/C(=C\c1ccc(OCc2ccc(Br)cc2)cc1)C(=O)Nc1cccc(C(=O)O)c1	G9a inh inconclusive, JMJD2A Tudor 39.8µM, BAZ2B block 56.2µM
NS(=O)(=O)c1cccc(C(=O)NC2CCSc3ccccc32)c1 (stereo not drawn)	G9a inh inconclusive
Clc1ccc(-c2nc3sccn3c2/C=N/OCc2ccc(Cl)c(Cl)c2)cc1	none (no result: HP1b binding inh, JMJD2A Tudor, BAZ2B block)
Cc1nc2ccccn2c1P(=O)(c1ccccc1)c1ccccc1	none (no result: G9a inh, HP1b binding inh, Sfp inh, BAZ2B block)
CC(=O)NC(Cc1ccccc1)C(=O)OCC(=O)c1ccccc1 (stereo not drawn)	BAZ2B block inconclusive
Cc1c2cccn2cc[n+]1C	G9a inh 14µM, JMJD2A Tudor 45µM
CN1C(=O)/C(=C/c2ccc(O)c([N+](=O)[O-])c2)NC1=S	G9a inh 40µM, BAZ2B block inconclusive
C=CCOc1c(OC)cc(/C=N/Nc2cccc(C(=O)O)c2)c(Br)c1Br	G9a inh 10µM, HP1b binding inh inconclusive, JMJD2A Tudor 56µM, BAZ2B block 40µM
Nc1nnc(SCC(=O)OCC(=O)Nc2ccccc2)s1	none (no result: G9a inh)
CC(C)C(O)(C#CCN1CCCCC1)c1ccccc1 (stereo not drawn)	none
CCN(CC(=O)NCc1cccs1)C(=O)c1ccc(NS(=O)(=O)c2ccc(C(C)=O)cc2)cc1	none (no result: Sfp inh)

High-throughput results deposited in PubChem by National Center for Advancing Translational Sciences (NCATS).
